# Assay outcomes as filed in PubChem BioAssay.
# Only some compounds are listed: those with a hit (about 7.5% of all), similar ones and a draw of the others.
# Rab9 prom act: Rab9 promoter activation. Huh7 Rab9 promoter-luciferase reporter, luminescence, 24 h. Potency, µM (doses to about 9.22 µM), inactives show top-dose activation, negative = inhibition, usual class: activators. 320,000 tested, 2.8% active. AID 485297; note: % of control where 0% means no effect; nearly all actives have a fitted effect of over 60% in size
#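 Cells were plated at 1500 per well in reduced-serum medium with 10% FBS and left 2 h. Compound in DMSO was then added for 24 h at 37 °C. Reporter signal was read by luminescence after 10 min with luciferase detection reagent.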
# NPC1 prom act: NPC1 promoter activation; Huh7 NPC1 promoter luciferase reporter, 24 h; Potency, µM (series often up to 9.22 µM), inactives show at the highest dose activation, usual class: activators; 320,000 tested, 2.4% active; AID 485313; note: % of control where 0% means no effect; nearly all actives have a fitted effect of over 60% in size
#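 NPC1 promoter–luciferase Huh7 cells; 24 h compound; luminescence.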
# FLuc counter: firefly luciferase modulation, counter-screen for miR-21 project; 360,000 tested, 6.9% active; AID 588342; P08659; purified FLuc, Km substrates, luminescence inhibition; Potency, µM (series often up to 57.5 µM), for the others: at the highest dose activity change, negative = inhibition, usual class: inhibitors;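 note: plate controls were vehicle for no effect and reference inhibitor for full effect; nearly all actives have a fitted effect of over 55% in size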
# Target sequence (P08659 whole entry, looked up): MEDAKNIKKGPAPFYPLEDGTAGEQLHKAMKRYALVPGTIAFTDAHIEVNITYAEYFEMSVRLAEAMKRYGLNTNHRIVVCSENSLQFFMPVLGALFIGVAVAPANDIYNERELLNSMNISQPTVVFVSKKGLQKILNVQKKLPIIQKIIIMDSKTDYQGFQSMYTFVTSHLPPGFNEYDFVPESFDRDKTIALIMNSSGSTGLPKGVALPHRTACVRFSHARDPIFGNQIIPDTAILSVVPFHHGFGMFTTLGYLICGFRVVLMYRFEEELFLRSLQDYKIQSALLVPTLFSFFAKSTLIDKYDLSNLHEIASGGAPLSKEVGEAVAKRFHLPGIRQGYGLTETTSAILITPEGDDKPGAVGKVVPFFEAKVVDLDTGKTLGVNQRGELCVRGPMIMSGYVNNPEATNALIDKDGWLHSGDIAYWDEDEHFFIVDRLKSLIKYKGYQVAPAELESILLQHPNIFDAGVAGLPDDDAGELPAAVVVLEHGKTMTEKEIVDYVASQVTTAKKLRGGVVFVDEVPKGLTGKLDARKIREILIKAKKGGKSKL
#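 Purified P. pyralis luciferase (10nM final) with 10uM D-luciferin and 10uM ATP (Km levels) in 50mM Tris acetate pH 7.5, 10mM Mg acetate, 0.01% Tween-20, 0.05% BSA; qHTS 6-point titration, ~60 µM downward; luminescence read.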
# ELG1 genotoxic: genotoxicity induction in ELG1-luciferase HEK293T cells; HEK293T ELG1-luciferase reporter, luminescence, 16 h; Potency, µM (top dose mostly 46 µM), for inactives: at the top dose activity change, positive = activation, actives largely listed as activators; 330,000 tested, 1.3% active; AID 504466; note: % of control where 0% means no effect; nearly all actives have a fitted effect of over 60% in size
#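 DMSO vehicle served as control against compound-treated ELG1-luciferase HEK293T cells; exposure lasted 16 hr at 37 °C and 5% CO2, followed by ONE-Glo luminescence detection after 30 min.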
# SMN2 splice enh: increases expression of the SMN2 splice variant | HEK293 SMN2-luciferase splicing reporter, luminescence, 30-36 h | Potency, µM (top dose mostly 46.1 µM), without a hit: at the highest dose activity change, positive = activation, usual class: activators | 210,000 tested, 2.8% active | AID 1458; note: % of control where 0% means no effect; nearly all actives have a fitted effect of over 55% in size
#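 HEK293 cells carry an SMN2 […]–luciferase reporter in which exon 7 inclusion puts luciferase in frame. Cells were plated 10-12 h before compound addition, then incubated 30-36 h at 37C. ONE-Glo luminescence was read; sodium butyrate at 4.5 mM final served as control.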
# Active calls of the source: *; ? = inconclusive; nt = no result given; [ ] = dose if it differs, or a comment. Calls come from the whole dose curve; as a rule, active = well fitted curve in the direction sought with a large enough effect; inconclusive = small, poorly fitted or top-dose-only effect, or another doubt; inactive = no such curve, though single readings can be large; an effect the other way counts as inactive or inconclusive. Potency is the fitted concentration of half-maximal effect.
SMILES,Rab9 prom act,NPC1 prom act,FLuc counter,ELG1 genotoxic,SMN2 splice enh
Clc1ccc(-c2cc(CSc3cccc(Cl)c3)on2)cc1,-3%,1%,?,10%,-18%
Cc1ccc2oc(-c3ccc(C)c(NC(=O)/C=C/c4ccco4)c3)nc2c1,nt,nt,12µM*,nt,?
COc1ccc(C(=O)Nc2ccc([N+](=O)[O-])cn2)cc1OC,21%,4%,-11%,-1%,-2%
CC(/C=N/NC(=O)c1cc(-c2ccncc2)nc2ccccc12)=C\c1ccco1,-9%,-7%,-15%,2%,-18%
C/C(=C\C(=O)c1ccc(C)o1)Nc1ccc(C(=O)O)cc1C,-4%,1%,9.5µM*,11%,30%
COc1ccccc1C(=O)c1nc2ccccc2n1C,1%,29%,1%,0%,nt
COc1cc(NC(=S)NCCO)c(OC)cc1Cl,-3%,2%,0%,-2%,nt
C=C(C(C)=O)C(O)c1ccc(Cl)cc1 (configuration not stated),nt,nt,nt,nt,5%
Cc1cc(NC(=O)c2ccc3c(c2)C(=O)N(CC(C)C)C3=O)no1,-3%,0%,-4%,-1%,nt
O=C(Nc1nnc(SCc2ccccc2)s1)c1cc2c(s1)CCCC2,20%,10%,?,?,-35%
O=C(CSc1nc(N2CCOCC2)nc(N2CCOCC2)n1)Nc1ccccc1F,4%,0%,-2%,0%,nt
CC(C)(C)C(O)CN1CCCC1 (configuration not stated),-4%,-3%,3%,13%,-17%
O=C(COC(=O)c1ccco1)c1ccccc1,0%,-7%,6µM*,?,nt
O=C(CSCc1ccc(Cl)cc1)c1ccco1,8%,12%,15µM*,11%,-4%
N/C(=N\N=C/c1ccc(F)cc1)N/N=C\c1ccc(F)cc1,-3%,-1%,6µM*,5%,nt
Cc1cc(N2CCOCC2)nc2ccc(Cl)cc12,?,?,6µM*,?,nt
COC(=O)c1ccc(NC(=O)Cn2nnc3ccccc32)cc1,2.8µM*,3.5µM*,4.3µM*,16µM*,13µM*
Cc1cc(NC(=O)c2cccc(Br)c2)n[nH]1,?,?,19µM*,?,nt
O=C(Nc1cccc2cccnc12)C1CCCC1,1%,-4%,-11%,1%,3%
CCn1c(SCC(=O)Nc2ccc(NC(C)=O)cc2)nc2c([nH]c3ccccc32)c1=O,8%,6%,2%,?,nt
Cc1ccc2oc(=O)c3cc(C(=O)NCCCN4CCc5ccccc5C4)sc3c2c1,-5%,-1%,3%,1%,0%
COc1ccc2nc3cccc(OC)c3nc2c1,?,26%,?,4%,?
COc1ccc(NC(=O)Cn2nnc3sc4c(c3c2=O)CC(C)(C)OC4)cc1,?,-4%,0%,-1%,nt
Nc1ccc(-c2nc3ccc(N)cc3o2)cc1,?,?,1.5µM*,21µM*,?
CN(C(=O)c1cccc(COc2ccc(Cl)cc2Cl)c1)c1ccccc1,1µM*,0.63µM*,12µM*,2.1µM*,3.2µM*
SMILES,Rab9 prom act,NPC1 prom act,FLuc counter,ELG1 genotoxic,SMN2 splice enh
Cc1ccn2cc(-c3ccc(NC(=O)c4ccco4)cc3)nc2c1,1.4µM*,3.2µM*,3.4µM*,?,4.5µM*
Cc1[nH]c(=O)c(C(=O)c2ccccc2O)cc1C(=O)O,-6%,-1%,-2%,1%,-2%
COc1ccccc1-n1c(=O)oc2ccc(Cl)cc2c1=O,4%,?,13µM*,6%,nt
CCCCC(=O)NC(=S)NNS(=O)(=O)c1ccccc1,-3%,-1%,1%,2%,1%
COc1ccc(C(=O)c2ccc(Cl)cc2Cl)cc1,-30%,0%,?,15%,-20%
COc1ccc(Nc2nc3c([nH]2)c(=O)[nH]c(=O)n3C)cc1,-4%,-4%,-5%,1%,8%
O=C(CC1SC(=O)NC1=O)Oc1ccc(/C=N/NC(=O)c2ccccc2O)cc1 (configuration not stated),17%,3%,17µM*,9%,nt
Cc1ccc2cn[nH]c2c1N,20%,4%,-6%,0%,6%
Cc1cc(C)n2nc(-c3ccc(Cl)cc3)cc2n1,3.5µM*,4µM*,3.8µM*,15µM*,nt
Cc1cccc(Nc2cc(C)nc3nc(-c4ccccc4)nn23)c1,nt,nt,-8%,nt,-6%
COC(=O)c1sccc1NC(=O)c1ccc(C(C)C)cc1,3.5µM*,28%,11µM*,15%,nt
CC(=O)c1cccc(OCc2cc(C(=O)NCc3nc(C)c(C)s3)no2)c1,?,?,17µM*,?,nt
Cc1ccc(NC(=O)/C(C#N)=C/c2ccc(C(C)C)cc2)cc1C,nt,nt,-19%,nt,0%
Cc1c(-c2nc(-c3ccc(C(C)(C)C)cc3)no2)n(C)oc1=O,?,?,11µM*,?,nt
Cc1ccc(/C=C/C(=O)N2CCCN(C(=O)/C=C/c3ccc(C)cc3)CC2)cc1,20%,15%,11µM*,14%,?
COc1ccc(OCC(=O)N2CCN(C(=O)c3cccc(F)c3)CC2)cc1,-1%,0%,1%,1%,19%
Cc1c(N=Cc2ccc(Cl)o2)c(=O)n(-c2ccccc2)n1C,2%,1%,-4%,1%,7%
O=C(Nc1ccc(C(=O)Oc2ccccc2)c(O)c1)c1ccccc1,28%,11%,?,1%,-16%
CCOC(=O)N1CCC(NC(=O)c2cc(-c3ccc(OC)cc3)nc3ccccc23)CC1,10%,-1%,4.8µM*,-4%,nt
CC(C)(C)c1ccc(OCCC(=O)OCC(=O)NC2CCCCC2)cc1,2%,1%,17µM*,2%,nt
O=C(N/N=C/c1ccc2c(c1)OCO2)c1cc(-c2ccncc2)nc2ccccc12,-22%,-19%,12µM*,4%,-26%
Cc1ccccc1Oc1ncnc(N)c1[N+](=O)[O-],-2%,-11%,-3%,10%,-3%
O=C(Nc1ccc(F)cc1)Nc1cccnc1,4%,10%,17µM*,1%,nt
Cc1ccccc1CCNC(=O)C1CCN(S(=O)(=O)c2ccc(-n3cnnn3)cc2)CC1,11%,8%,-6%,1%,-2%
c1ccc(-c2cccc(-c3ccccc3)n2)cc1,?,23%,12µM*,5%,nt
COc1cccc(/C=N/NC(=O)c2cnccn2)c1O,-23%,-23%,15µM*,15%,nt
CC(C)(C)n1ncc(Oc2ccccc2[N+](=O)[O-])c(Cl)c1=O,-5%,-5%,-1%,-2%,-40%
